Measured values from PMC5540273 (PLoS ONE, 2017).

How the values were obtained:
Settings in all cases: concentration: 1 μM, replicates: in singlicate; n = 1
NIM1 = tested on: T1, NIM1
T1 construct: gene MGC42105

NLK = tested on: NLK
OSR1 = tested on: T2, OSR1
T2 construct: gene OXSR1

PAK1 = tested on: PAK1
PAK2 = tested on: PAK2
PAK3 = tested on: PAK3
PAK4 = tested on: PAK4
PAK6 = tested on: PAK6
PAK7 = tested on: PAK7
PCTK1 = tested on: T3, PCTK1
T3 construct: gene CDK16

PCTK2 = tested on: T4, PCTK2
T4 construct: gene CDK17

PCTK3 = tested on: T5, PCTK3
T5 construct: gene CDK18

PDGFRA = tested on: PDGFRA
PDGFRB = tested on: PDGFRB
PDPK1 = tested on: PDPK1
PFTAIRE2 = tested on: PFTAIRE2
PFTK1 = tested on: T6, PFTK1
T6 construct: gene CDK14

PHKG1 = tested on: PHKG1
PHKG2 = tested on: PHKG2
PIK3C2B = tested on: PIK3C2B
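Further: KINOMEscan kinase panel screen.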

SMILES	%Inh (NIM1) [%]	%Inh (NLK) [%]	%Inh (OSR1) [%]	%Inh (PAK1) [%]	%Inh (PAK2) [%]	%Inh (PAK3) [%]	%Inh (PAK4) [%]	%Inh (PAK6) [%]	%Inh (PAK7) [%]	%Inh (PCTK1) [%]	%Inh (PCTK2) [%]	%Inh (PCTK3) [%]	%Inh (PDGFRA) [%]	%Inh (PDGFRB) [%]	%Inh (PDPK1) [%]	%Inh (PFTAIRE2) [%]	%Inh (PFTK1) [%]	%Inh (PHKG1) [%]	%Inh (PHKG2) [%]	%Inh (PIK3C2B) [%]
CC(C)c1nc(-c2ccc(F)c(NS(=O)(=O)c3c(F)cccc3F)c2)c(-c2ccnc(Nc3ccc(N4CCOCC4)nc3)n2)s1 [GSK1804250]	0	96.3	7	5	11	36	0	0	10	94.6	94.9	76	88	99.6	11	11	71	0	9	17
Cn1cc(-c2ccc3c(c2)CCN3C(=O)Cc2cc(F)cc(C(F)(F)F)c2)c2c(N)ncnc21 [GSK2635225]	20	14	0	13	0	16	2	4	16	7	14	15	93	100	2	22	22	0	3	0
O=C(Nc1n[nH]c2nc(-c3ccccc3O)ccc12)C1CC1 [SB-711880]	0	10	0	0	0	0	33	8	26	11	5	15	0	0	0	5	0	17	100	14
Cl.Cl.NC(CNC(=O)c1cc(Br)c(-c2ccnc3[nH]ccc23)s1)c1ccccc1 (centres unmarked) [GSK1322949]	65	22	34	32	36	67	0	16	46	21	14	0	8	63	76	40	22	74	56	0
Nc1cccc(-c2ccc3c(N)n[nH]c3c2)c1 [GSK2193613]	0	17	13	2	2	0	0	6	15	0	19	4	9	29	0	13	30	0	11	0
O=C(Nc1n[nH]c2nc(-c3cccc(O)c3)ccc12)C1CC1 [SB-711805]	0	96.7	0	0	18	0	0	100	4	52	35	0	52	50	5	21	4	0	0	4
CC(=O)Nc1cn2nc(Oc3cccc(NC(=O)c4cccc(C(F)(F)F)c4)c3)ccc2n1	0	16	0	9	15	16	15	12	0	0	0	6	99.6	100	9	0	3	31	0	0
Cc1cccc(Nc2nc(NCCN)ncc2C(N)=O)c1 [GSK1292139]	29	0	15	16	48	16	93	76	98.6	3	0	0	51	89	0	16	0	42	63	0
CN1CCN(Cc2ccc(NC(=O)Nc3ccc(N(C)c4ccnc(Nc5ccc(CS(C)(=O)=O)cc5)n4)cc3)cc2)CC1.Cl [GW827654]	42	0	0	24	65	62	98.4	34	51	22	43	0	99.9	99.9	10	22	0	19	0	0
COc1cccc(NC(=O)NCCNc2ccnc(Nc3ccc(F)cc3)n2)c1 [GSK1379879]	17	8	17	16	8	0	0	0	0	0	0	0	0	53	0	6	18	0	0	0
Cc1ccc(-c2ccc3occ(-c4ccc(S(C)=O)cc4)c3c2)nn1 (centres unmarked)	0	1	0	6	4	0	1	0	0	0	0	0	0	0	16	0	6	0	16	0
CCNc1nccc(-c2c(-c3ccc(F)cc3)ncn2C2CCN(C)CC2)n1	0	95	0	7	8	0	2	30	0	0	0	0	0	0	15	0	1	1	12	1
CCn1cnc2c(NCc3ccccc3)ncnc21 [SKF-96418]	17	0	0	11	42	0	0	0	0	0	0	0	0	0	0	0	0	0	0	0
CSc1ccc(NC2=C(c3ccc(Cl)cc3)C(=O)NC2=O)cc1 [SB-317658]	0	0	6	2	28	36	2	29	0	0	0	0	3	31	17	4	8	0	0	0
COc1cccc(C2=C(Nc3cccc(O)c3)C(=O)NC2=O)c1 [SB-390771]	16	15	8	7	5	32	0	100	26	15	0	6	0	20	0	14	22	0	0	0
Cc1ccc(NC(=O)c2cccc(N3CCCCC3)c2)cc1-c1ccc(C(=O)NCC2CC2)cc1 [GSK1917008]	15	5	24	14	24	21	0	0	2	12	0	26	34	98.7	5	28	33	0	0	0
COc1ccc(NC(=O)c2ccoc2)cc1-c1ccc(C(=O)NCC2CC2)cc1 [GW810437]	41	11	17	0	44	24	0	0	10	4	9	0	21	4	0	13	47	0	0	14
CC(C)NCC(Cc1ccccc1)NC(=O)c1cc(Br)c(-c2ccnc3[nH]ccc23)s1.Cl.Cl (centres unmarked) [GSK1383281]	0	22	1	11	0	75	18	47	47	1	13	0	37	74	0	0	27	0	16	0
CN(C)c1ncnc2nc[nH]c12 [SKF-31736]	4	0	0	8	43	12	6	0	15	17	0	0	0	0	0	0	5	0	0	11
